Assay [1] in a line: ATG_CRE_CIS: Attagene CIS-FACTORIAL HepG2 Assay for human cAMP Responsive Element (CRE) binding protein 3 (AID 2282926). Particulars: HepG2 CRE cis-reporter, Attagene multiplexed mRNA; actives raise or lower the signal. In a few lines: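 Readout: fluorescently labelled reporter transcripts resolved by capillary electrophoresis after RT-PCR, taken 24 h post-dosing in transfected HepG2. Endogenous transcription factor activity drives each cis-element reporter; gain or loss of signal fitted relative to DMSO control.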

Assay [2] concerns the target CCAAT/enhancer-binding protein beta (Homo sapiens) (UniProt P17676). Description: ATG_C_EBP_CIS: Attagene CIS-FACTORIAL HepG2 Assay for human CCAAT/Enhancer Binding Protein (C/EBP) beta (AID 2282927). Particulars: HepG2 Attagene cis-factorial transcription factor reporter; actives raise or lower the signal. In a few lines: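 Endogenous transcription factor activity in human liver HepG2 cells is inferred from induction of a CEBPB-linked reporter mRNA. Exposure lasts 24 h; activity is fitted in both directions relative to DMSO.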

Assay [3] in a line: ATG_CMV_CIS: Attagene CIS-FACTORIAL HepG2 Assay for human CMV (Internal Marker) (AID 2282928).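 Also: endpoint acts as a background internal control marker rather than a target.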 Particulars: HepG2 CMV promoter reporter, transcription factor profiling; actives raise or lower the signal. In a few lines:
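Readout: fluorescent reporter cDNA fragments separated by capillary electrophoresis after RT-PCR and HpaI cut. Cells: HepG2 carrying transfected cis-promoter reporter constructs, dosed 24 h. Endpoint serves as background internal-marker control, fit bidirectionally versus DMSO.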

Assay [4] in a line: ATG_DR4_LXR_CIS: Attagene CIS-FACTORIAL HepG2 Assay for human Liver X Receptor (LXR), DR4 submotif (AID 2282929). As to conditions: HepG2 Attagene DR4 cis-reporter, mRNA transcription; actives raise or lower the signal. In a few lines: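 Measures endogenous transcription factor activity via a DR4-driven reporter transcript in human HepG2 cells. Compounds incubated 24 h; mRNA quantified by RT-PCR and capillary electrophoresis, analysed as gain or loss of signal versus DMSO.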

Assay [5] has as its target Aryl hydrocarbon receptor (Homo sapiens) (UniProt P35869). Description: ATG_Ahr_CIS: Attagene CIS-FACTORIAL HepG2 Assay for human Aryl Hydrocarbon Receptor (Ahr) (AID 2282930). As to conditions: HepG2 AhR cis-factorial reporter transcription; actives raise or lower the signal. Put shortly: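 Transient MRTU transfection of HepG2 → 24 h compound exposure → total RNA, oligo(dT) RT → PCR, 6-FAM extension, HpaI cut → CE fluorescence. DMSO = baseline; bidirectional curve fit.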

The nature of assay [6]: ATG_AP_1_CIS: Attagene CIS-FACTORIAL HepG2 Assay for human Activator Protein 1 (AP-1) (AID 2282931). Particulars: HepG2 Attagene cis-factorial AP-1 reporter mRNA; actives raise or lower the signal. In a few lines: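 Bidirectional concentration-response fitting against DMSO controls. Underlying signal: reporter mRNA from cis-promoter constructs in transiently transfected HepG2, measured after 24 h by RT-PCR and capillary electrophoresis.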

The nature of assay [7]: ATG_AP_2_CIS: Attagene CIS-FACTORIAL HepG2 Assay for human Activator Protein 2 (AP-2) (AID 2282932). Particulars: HepG2 AP-2 cis-reporter, Attagene transcription factor profiling; actives raise or lower the signal. Put shortly:
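Endogenous transcription factor activity is reported through transfected multiplex reporter constructs in HepG2, after 24 h of compound exposure. Transcripts were quantified by RT-PCR and capillary electrophoresis of fluorescent fragments. Bidirectional fit against DMSO.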

Assay [8] can be described thus: ATG_BRE_CIS: Attagene CIS-FACTORIAL HepG2 Assay for human Bone Morphogenetic Protein (BMP) Response Element (BRE) (AID 2282933). As to conditions: HepG2 BMP response element reporter, Attagene transcription factor profiling; actives raise or lower the signal. In a few lines:
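HepG2 cells transiently transfected with multiplexed cis-element reporter units were dosed with chemical for 24 h. Reporter mRNA was measured by RT-PCR with fluorescent labelling, HpaI digestion and capillary electrophoresis; bidirectional fitting relative to DMSO.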

For assay [9], the target named is Retinoic acid receptor alpha (Homo sapiens) (UniProt P10276). Kind of assay: ATG_DR5_RAR_CIS: Attagene CIS-FACTORIAL HepG2 Assay for human Retinoic Acid Receptor Alpha (RARE), DR5 submotif (AID 2282934). As to conditions: HepG2 Attagene cis-factorial RARE DR5 reporter, mRNA; actives raise or lower the signal. In a few lines:
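Transient MRTU transfection of HepG2; 24 h compound treatment; TriZol RNA, oligo(dT) RT, PCR, FAM labelling, capillary electrophoresis. Bidirectional fit vs DMSO. Endogenous TF activity at DR5 RARE.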

Assay [10] addresses Transcription factor E2F1 (Homo sapiens) (UniProt Q01094). Description: ATG_E2F_CIS: Attagene CIS-FACTORIAL HepG2 Assay for human E2F Transcription Factor 1 (AID 2282935). As to conditions: HepG2 Attagene cis-reporter, E2F reporter RNA transcripts; actives raise or lower the signal. In a few lines: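 Gain or loss of reporter transcript, fitted against DMSO, reflects E2F1-driven transcription. Transiently transfected HepG2 dosed 24 h before RNA isolation. Quantified by fluorescent RT-PCR products separated by capillary electrophoresis.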

Assay [11] in a line: ATG_E_Box_CIS: Attagene CIS-FACTORIAL HepG2 Assay for human Enhancer Box (E-box) (AID 2282936). As to conditions: HepG2 E-box cis-reporter transcription, actives raise or lower the signal. In a few lines:
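E-box-driven reporter transcripts measured in transiently transfected HepG2 after 24 h exposure: RNA reverse-transcribed, PCR-amplified, fluorescently labelled, digested and resolved by capillary electrophoresis. Gain or loss relative to DMSO.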

Assay [12] can be described thus: ATG_M_61_CIS: Attagene CIS-FACTORIAL HepG2 Assay for M61 Transcription Factor (Internal Marker) (AID 2282937). As to conditions: HepG2 Attagene CIS-FACTORIAL M61 internal marker reporter; actives raise or lower the signal. In a few lines:
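Fluorescence from labelled cDNA fragments, separated by capillary electrophoresis, quantifies reporter induction. HepG2 cells bearing transiently transfected cis-promoter MRTUs were incubated with test chemical for 24 h; DMSO defined baseline for gain/loss fitting.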

Assay [13] is described as follows: ATG_EGR_CIS: Attagene CIS-FACTORIAL HepG2 Assay for human Early Growth Response 1 (EGR1) (AID 2282938). Particulars: HepG2 Attagene CIS-FACTORIAL EGR reporter mRNA; actives raise or lower the signal. Put shortly: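 Cell-based multiplex transcription assay: HepG2 carrying transfected cis-element reporter units, 24 h chemical treatment. Fluorescence from capillary electrophoresis of RT-PCR products gives mRNA levels; fitting is bidirectional relative to DMSO.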

Assay [14] in a line: ATG_M_19_CIS: Attagene CIS-FACTORIAL HepG2 Assay for M19 Transcription Factor (Internal Marker) (AID 2282939). As to conditions: HepG2 Attagene CIS-FACTORIAL M19 internal marker reporter; actives raise or lower the signal. In a few lines:
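HepG2 cells transiently transfected with cis-regulated multiple reporter transcription units were dosed for 24 h; reporter mRNA was quantified by RT-PCR, 6-FAM primer-extension labelling, HpaI digestion and capillary electrophoresis, with bidirectional fitting against DMSO baseline.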

The target in assay [15] is Hepatocyte nuclear factor 3-beta (Homo sapiens) (UniProt Q9Y261). Description: ATG_FoxA2_CIS: Attagene CIS-FACTORIAL HepG2 Assay for human Forkhead box A2 (FOXA2) (AID 2282942). Particulars: HepG2 cis-reporter transcription factor activity, 24 h; actives raise or lower the signal. Put shortly:
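In transiently transfected human HepG2 cells, promoter-driven reporter mRNA levels after 24 h chemical exposure are determined via RT-PCR with capillary electrophoresis. DMSO serves as baseline for bidirectional fitting.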

Assay [16] in a line: ATG_FoxO_CIS: Attagene CIS-FACTORIAL HepG2 Assay for human Forkhead box O (FoxO) (AID 2282943). As to conditions: HepG2 Attagene cis-reporter, FoxO element, mRNA; actives raise or lower the signal. Put shortly: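 HepG2, transient MRTU transfection (cis element, endogenous TFs). Dose 24 h. TriZol RNA → oligo(dT) RT → PCR → 6-FAM primer extension → HpaI cut → CE. Gain/loss vs DMSO.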

Assay [17] in a line: ATG_GATA_CIS: Attagene CIS-FACTORIAL HepG2 Assay for human GATA Binding Protein (AID 2282944). As to conditions: HepG2 GATA cis-element reporter, Attagene multiplex mRNA; actives raise or lower the signal. Put shortly: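 HepG2 cells transiently transfected with multiplexed cis-element reporter units reflecting endogenous transcription factor activity; reporter mRNA measured after 24 h dosing by RT-PCR, 6-FAM labeling, HpaI digestion and capillary electrophoresis. Bidirectional fitting versus DMSO baseline.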

Assay [18] is described as follows: ATG_GLI_CIS: Attagene CIS-FACTORIAL HepG2 Assay for human Zinc Finger Protein GLI1 (AID 2282945). Particulars: HepG2, Attagene cis-factorial reporter mRNA, GLI element; actives raise or lower the signal. In a few lines: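 Bidirectional curve fits relative to DMSO, using reporter mRNA levels from RT-PCR plus capillary electrophoresis. Cells were HepG2 transiently carrying cis-regulated reporter constructs, harvested 24 h after dosing.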

Assay [19] concerns the target Bile acid receptor (Homo sapiens) (UniProt Q96RI1). Description: ATG_IR1_CIS: Attagene CIS-FACTORIAL HepG2 Assay for human Nuclear Receptor Subfamily 1 Group H Member 4 (NR1H4), IR1 submotif (AID 2282946). As to conditions: IR1 reporter transcription, actives raise or lower the signal. In a few lines:
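HepG2 cells transiently transfected with multiplexed cis-element reporter units read endogenous transcription factor activity. After 24 h compound exposure, reporter mRNA was quantified by RT-PCR, fluorescent labelling, HpaI digestion and capillary electrophoresis; bidirectional fitting versus DMSO baseline.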

Assay [20] is described as follows: ATG_Ets_CIS: Attagene CIS-FACTORIAL HepG2 Assay for human Erythroblast Transformation Specific (ETS) (AID 2282941). As to conditions: HepG2 ETS cis-reporter transcription, actives raise or lower the signal. In a few lines: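 RT-PCR/capillary electrophoresis fluorescence read-out of reporter mRNA; HepG2 transient multi-reporter transfection; 24 h compound exposure; gain or loss of signal fitted bidirectionally relative to DMSO.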

The source made the active and inactive calls. The calls were made as follows: active = hit-call score of the fitted dose curve at least 0.9, where 1 is the maximum; inactive = score below 0.9.

Aryl hydrocarbon receptor (Homo sapiens), sequence (P35869 whole entry, looked up): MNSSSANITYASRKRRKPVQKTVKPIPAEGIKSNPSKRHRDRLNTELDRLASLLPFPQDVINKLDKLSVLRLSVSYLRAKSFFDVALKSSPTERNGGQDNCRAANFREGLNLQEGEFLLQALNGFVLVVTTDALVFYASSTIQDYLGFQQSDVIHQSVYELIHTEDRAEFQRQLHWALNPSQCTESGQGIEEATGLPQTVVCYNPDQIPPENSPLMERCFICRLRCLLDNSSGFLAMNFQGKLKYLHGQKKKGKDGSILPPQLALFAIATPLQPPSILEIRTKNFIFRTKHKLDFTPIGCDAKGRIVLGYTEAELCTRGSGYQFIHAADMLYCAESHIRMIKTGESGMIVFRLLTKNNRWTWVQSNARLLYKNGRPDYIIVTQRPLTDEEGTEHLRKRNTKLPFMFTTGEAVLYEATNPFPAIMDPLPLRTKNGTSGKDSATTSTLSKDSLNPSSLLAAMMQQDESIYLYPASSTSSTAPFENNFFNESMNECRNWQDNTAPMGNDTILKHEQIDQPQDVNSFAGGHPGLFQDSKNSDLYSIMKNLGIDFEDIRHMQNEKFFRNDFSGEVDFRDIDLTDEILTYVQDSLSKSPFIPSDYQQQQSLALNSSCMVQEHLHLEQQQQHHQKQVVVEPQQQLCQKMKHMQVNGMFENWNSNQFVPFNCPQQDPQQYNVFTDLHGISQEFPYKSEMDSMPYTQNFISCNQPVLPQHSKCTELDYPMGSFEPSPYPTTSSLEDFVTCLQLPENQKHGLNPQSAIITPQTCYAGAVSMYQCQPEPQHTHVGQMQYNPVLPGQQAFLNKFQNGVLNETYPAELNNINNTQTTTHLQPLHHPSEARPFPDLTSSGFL
CCAAT/enhancer-binding protein beta (Homo sapiens), sequence (P17676 whole entry, looked up): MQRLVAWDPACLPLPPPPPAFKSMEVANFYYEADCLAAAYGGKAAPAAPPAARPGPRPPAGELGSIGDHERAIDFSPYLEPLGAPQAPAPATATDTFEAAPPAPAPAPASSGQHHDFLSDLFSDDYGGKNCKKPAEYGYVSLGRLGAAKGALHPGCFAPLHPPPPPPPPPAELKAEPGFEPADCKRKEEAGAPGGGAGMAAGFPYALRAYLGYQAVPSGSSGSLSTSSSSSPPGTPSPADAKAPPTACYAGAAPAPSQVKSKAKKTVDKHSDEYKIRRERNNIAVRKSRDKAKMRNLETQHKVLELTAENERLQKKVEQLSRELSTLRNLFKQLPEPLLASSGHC
Retinoic acid receptor alpha (Homo sapiens), sequence (P10276 whole entry, looked up): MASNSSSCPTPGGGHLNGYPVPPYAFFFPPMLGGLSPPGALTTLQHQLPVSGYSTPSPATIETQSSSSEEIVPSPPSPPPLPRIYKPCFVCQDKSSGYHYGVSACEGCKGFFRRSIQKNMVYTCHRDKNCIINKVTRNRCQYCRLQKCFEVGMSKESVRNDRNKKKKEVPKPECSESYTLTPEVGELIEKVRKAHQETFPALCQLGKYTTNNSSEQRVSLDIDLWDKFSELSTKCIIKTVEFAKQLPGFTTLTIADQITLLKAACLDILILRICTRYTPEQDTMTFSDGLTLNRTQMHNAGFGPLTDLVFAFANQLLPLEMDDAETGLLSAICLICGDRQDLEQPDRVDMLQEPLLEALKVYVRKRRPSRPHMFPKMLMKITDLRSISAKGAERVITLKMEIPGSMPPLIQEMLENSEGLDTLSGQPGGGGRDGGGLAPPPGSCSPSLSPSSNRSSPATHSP
Transcription factor E2F1 (Homo sapiens), sequence (Q01094 whole entry, looked up): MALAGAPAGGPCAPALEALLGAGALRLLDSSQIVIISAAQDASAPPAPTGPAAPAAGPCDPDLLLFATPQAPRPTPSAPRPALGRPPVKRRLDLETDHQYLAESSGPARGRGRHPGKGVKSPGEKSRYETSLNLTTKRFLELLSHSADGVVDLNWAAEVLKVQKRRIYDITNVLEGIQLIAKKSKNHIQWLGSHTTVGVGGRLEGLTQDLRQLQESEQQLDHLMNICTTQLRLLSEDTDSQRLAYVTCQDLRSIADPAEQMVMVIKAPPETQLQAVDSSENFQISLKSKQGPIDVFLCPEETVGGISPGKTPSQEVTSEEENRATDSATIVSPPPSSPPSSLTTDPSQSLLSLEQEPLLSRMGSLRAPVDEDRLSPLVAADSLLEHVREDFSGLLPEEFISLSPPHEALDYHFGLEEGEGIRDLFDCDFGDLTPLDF
Hepatocyte nuclear factor 3-beta (Homo sapiens), sequence (Q9Y261 whole entry, looked up): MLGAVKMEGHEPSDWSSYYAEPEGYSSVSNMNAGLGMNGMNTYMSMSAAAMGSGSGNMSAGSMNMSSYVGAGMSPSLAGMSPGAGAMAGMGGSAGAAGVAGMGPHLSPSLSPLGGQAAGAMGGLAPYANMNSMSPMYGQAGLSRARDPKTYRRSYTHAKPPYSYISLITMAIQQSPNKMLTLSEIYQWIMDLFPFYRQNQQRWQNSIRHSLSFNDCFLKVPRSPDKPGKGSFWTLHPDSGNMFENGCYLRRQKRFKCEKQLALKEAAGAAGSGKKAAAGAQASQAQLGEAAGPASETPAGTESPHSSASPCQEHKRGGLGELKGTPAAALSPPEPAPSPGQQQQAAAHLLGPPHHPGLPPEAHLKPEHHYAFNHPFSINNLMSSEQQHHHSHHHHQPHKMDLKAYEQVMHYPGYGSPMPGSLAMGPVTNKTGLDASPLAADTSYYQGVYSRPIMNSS
Bile acid receptor (Homo sapiens), sequence (Q96RI1 whole entry, looked up): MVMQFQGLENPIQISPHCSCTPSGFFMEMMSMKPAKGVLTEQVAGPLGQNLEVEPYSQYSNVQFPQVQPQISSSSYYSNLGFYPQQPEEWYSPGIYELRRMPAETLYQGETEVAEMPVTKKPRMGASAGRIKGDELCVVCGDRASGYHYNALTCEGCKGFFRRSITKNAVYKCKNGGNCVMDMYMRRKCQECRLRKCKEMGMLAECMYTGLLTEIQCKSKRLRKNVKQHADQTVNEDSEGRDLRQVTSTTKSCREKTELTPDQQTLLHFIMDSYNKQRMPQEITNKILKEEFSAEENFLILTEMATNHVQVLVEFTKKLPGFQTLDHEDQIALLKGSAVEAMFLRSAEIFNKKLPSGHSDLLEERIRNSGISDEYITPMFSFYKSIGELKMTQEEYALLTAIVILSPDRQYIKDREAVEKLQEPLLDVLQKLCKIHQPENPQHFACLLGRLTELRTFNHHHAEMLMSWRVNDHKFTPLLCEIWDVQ

By AC50 is commonly meant the midpoint of the concentration-response curve, whichever way the signal moves. Regarding `Cc1cc(=O)oc2cc(N(C)C)ccc12`, the AC50 in assay [1] was 54.1 µM (active); in [3], 46.7 µM (active). The outcome in [2], in assay [4], in [5], in [6], in assay [7] and in assay [8] was inactive. The compound was classed as inactive in assay [9], in [10], in assay [11], in [12], in assay [13] and in assay [14]. The compound was classed as inactive in assay [15], in [16], in assay [17], in assay [18] and in assay [19].
Regarding `Brc1ccc(Br)c(Br)c1`, the outcome in assay [1], in [2], in assay [3], in assay [4], in assay [5] and in assay [6] was inactive. Moreover, the compound was called inactive in assay [7], in assay [8], in [9], in [10], in assay [11] and in [12]. Moreover, the compound was called inactive in assay [13], in assay [14], in [15] and in [17].
In the case of `CN(c1nccc(=O)[nH]1)C1CCN(c2nc3ccccc3n2Cc2ccc(F)cc2)CC1`, the compound was classed as inactive in [1], in assay [2], in assay [3], in assay [4], in assay [5] and in assay [6]. Also, the outcome in assay [7], in assay [8], in assay [9], in [10], in [11] and in [12] was inactive. In addition, the compound was classed as inactive in assay [13], in assay [14], in assay [20], in assay [16], in [17] and in assay [18].
Regarding `c1ccc(CCc2ccccc2)cc1`, the call in assay [1], in assay [2], in [3], in [5], in assay [7] and in [8] was inactive. For the same compound, the outcome in [9], in assay [10], in [11], in [12], in [13] and in [14] was inactive. The outcome in assay [20], in [15], in assay [17], in assay [18] and in assay [19] was inactive. For the same compound, the concentration at half-maximal activity (AC50) was 161 µM (active) in assay [4] and 172 µM (active) in [6].
